# PfGluPho inh: PfG6PD (Plasmodium falciparum) enzyme inhibition; 350,000 tested, 0.78% active; PfGluPho enzyme, NADPH resazurin-diaphorase fluorescence; inhibition, % at 20 µM;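 active = inhibition reaching at least a set limit at 20 µM in the primary screen, cut at about 59% in these data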;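 also: 0% = DMSO wells with substrate and 100% = DMSO wells lacking glucose-6-phosphate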
# A3A deaminase: blocks human APOBEC3A ssDNA deamination | recombinant A3A, FAM/TAMRA ssDNA deamination fluorescence | inhibition, % at 20 µM | P31941 | 330,000 tested, 0.41% active;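 active = at least 40% inhibition at 20 µM here, with at most 30% in a related deaminase screen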;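 also: plate controls were A3A with DMSO for no effect and wells lacking A3A enzyme for full effect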
# Target sequence (P31941 whole entry, looked up): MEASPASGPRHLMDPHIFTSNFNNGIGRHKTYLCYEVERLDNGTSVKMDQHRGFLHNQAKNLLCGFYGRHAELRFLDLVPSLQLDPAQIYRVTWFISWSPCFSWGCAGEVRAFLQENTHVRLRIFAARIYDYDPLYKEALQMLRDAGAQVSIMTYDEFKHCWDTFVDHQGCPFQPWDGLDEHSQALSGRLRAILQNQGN
# TAG inh: inhibitors of triacylglycerol accumulation | H9c2 cells, Nile Red lipid (TAG) fluorescence; cells loaded with 200 µM oleic acid | inhibition, % at 12.5 µM | 230,000 tested, 0.66% active | AID 651582;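 active = pattern-corrected inhibition of lipid staining of at least 50% with the nuclear-stain viability signal not falling by more than 50%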;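 also: 0% = DMSO wells and 100% = triacsin C control wells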
# NadD block: blocks S. aureus nicotinate mononucleotide adenylyltransferase | purified NadD enzyme, colorimetric absorbance read-out | inhibition, % at 20 µM | 360,000 tested, 0.78% active; in the data active = inhibition above about 26%
# APOBEC3G inh: inhibitors of human APOBEC3G DNA deaminase. recombinant A3G, ssDNA deamination FAM/TAMRA fluorescence. inhibition, % at 20 µM. 330,000 tested, 0.28% active. Q9HC16;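 active = inhibition of at least 40% at 20 µM, with no more than 30% in the related APOBEC3A deaminase screen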;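 also: plate controls were DMSO wells with A3G for no effect and wells lacking A3G enzyme for full effect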
# Target sequence (Q9HC16 whole entry, looked up): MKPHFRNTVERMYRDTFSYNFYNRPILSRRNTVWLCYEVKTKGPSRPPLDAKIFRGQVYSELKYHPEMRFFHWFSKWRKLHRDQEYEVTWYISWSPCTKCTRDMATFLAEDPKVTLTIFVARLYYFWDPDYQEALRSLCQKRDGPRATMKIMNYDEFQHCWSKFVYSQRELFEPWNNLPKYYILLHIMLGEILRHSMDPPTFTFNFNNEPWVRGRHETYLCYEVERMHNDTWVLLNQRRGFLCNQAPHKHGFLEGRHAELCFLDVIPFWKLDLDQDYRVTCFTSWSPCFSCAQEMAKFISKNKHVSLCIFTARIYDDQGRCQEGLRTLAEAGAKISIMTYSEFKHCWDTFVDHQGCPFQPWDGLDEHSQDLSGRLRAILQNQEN
# H9c2 protect: myocardial damage modulation in H9c2 cells; H9c2 cardiomyocytes, H2O2 injury protection, ATPLite, 2 h; protection from H2O2 cell death, % at 20 µM; 360,000 tested, 0.63% active; AID 588492;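 active = compounds giving at least 50% protection of heart cells from peroxide-induced death in the single-dose screen, raw or plate-pattern-corrected value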;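 also: 0% = DMSO wells with peroxide and 100% = DMSO wells without peroxide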
# NadD conf: confirmation of Staphylococcus aureus NadD inhibitors; AID 624309; 2,000 tested, 13% active; purified S. aureus NadD, colorimetric enzyme assay; inhibition, % at 20 µM; shares compounds with NadD block; in the data active = inhibition mostly above about 42%, no sharp cut-off; inactive = mostly below about 42%
# Starred values were filed as active, the others as inactive; / = no result given. Shown are actives, neighbours in structure and some others; about 2.9% of the full set was active somewhere.
SMILES,PfGluPho inh,A3A deaminase,TAG inh,NadD block,APOBEC3G inh,H9c2 protect,NadD conf
COCCn1c(=S)[nH]c2cc(C(=O)NC3CCCC(C)C3C)ccc2c1=O (stereo unspecified),5,/,4,0,/,1,/
O=c1[nH]c2cc([N+](=O)[O-])ccc2c2cc(Br)ccc12,19,/,16,38*,/,15,11
O=C(O)c1nn(Cc2ncc(-c3cccc(Cl)c3)o2)c(=O)c2ccccc12,-5,0,/,34*,-6,22,16
COc1ccc(Br)cc1/C=N/NC(=O)c1nc(-c2ccccc2)n2c1CCCCC2,-3,-2,1,39*,-2,33,13
Cc1cc(C)n(CC(O)COc2c(C)cccc2C)n1 (stereo unspecified),2,-2,/,-1,-5,3,/
COc1ccc(/C=N/NC(=O)c2ccc(CN3C(=O)c4cccc5cccc3c45)cc2)cc1O,58,-2,-4,22,-6,5,/
CC1(C(=O)OCC(=O)Nc2ccc(S(=O)(=O)N3CCOCC3)cc2)CC1(Cl)Cl (stereo unspecified),14,-6,-25,-9,-4,0,/
CSc1nc(N(C)CCO)c2sc3nc(-c4ccco4)c4c(c3c2n1)CCC4,11,96,/,9,89,-2,/
Cc1cccc(C)c1Nc1nnc(SC/C(O)=C(\C#N)c2nc3ccccc3[nH]2)s1,-16,-2,/,32*,-7,16,69*
COc1ccc(CCCc2nnc(SCC(=O)Nc3cc(C)ccc3C)o2)cc1,-7,0,/,-4,-2,-3,/
Cc1ccc(-c2cc(C(F)F)n3ncc(C(=O)Nc4c(C)nn(Cc5ccccc5Cl)c4C)c3n2)cc1,10,-2,23,33*,-5,5,-2
CCCCN(C)C(=O)c1sc(=O)n(Cc2ccc(Cl)c(Cl)c2)c1C,/,/,7,-3,/,-2,/
Cc1ccc(OCC(=O)OCC(=O)NC2CC2)cc1C,11,3,-8,-2,5,7,/
CCOC(=O)c1c(-c2cccc3ccccc23)csc1NC(=O)C1C2CCC(O2)C1C(=O)O (stereo unspecified),-21,4,/,11,1,4,/
Cc1cc(-c2cc(C(=O)O)c3ccccc3n2)c(C)s1,0,-2,12,58*,-11,-3,13
CCOC(=O)C1=C(CSc2nc(-c3ccccc3)ccc2C#N)OC(N)=C(C#N)C1c1ccccc1 (stereo unspecified),16,-9,-28,37*,-9,-7,43
CCOC(=O)CC(NC(=O)c1cccc2c1C(=O)N(Cc1cccnc1)C2)c1ccc(OCC)c(OC)c1 (stereo unspecified),-3,-2,/,1,-5,10,/
COc1cc(OC)c(N(C)S(=O)(=O)c2cccc(C(=O)Nc3nnc(C4CC4)s3)c2)cc1Cl,-1,3,3,32*,-3,6,6
CN(C)C(=O)CSc1nc2cc(S(=O)(=O)N3CCOCC3)ccc2o1,56,-1,-1,-4,23,-3,/
COc1ccc(S(=O)(=O)N2CCN(C(c3ccccc3)c3ccccc3)CC2)cc1NC(C)=O,-2,-2,1,0,-6,5,/
CC(C)C[C@@H](CN1CCC[C@H]1CN1C(=O)C(=O)NC[C@@H]1Cc1ccccc1)N1C[C@H](Cc2ccc(O)cc2)N(CC2CCCCCC2)C(=O)C1=O,/,/,/,41*,/,/,33
O=[N+]([O-])c1ccc(O)c(-c2nc(-c3ccccc3)c(-c3cccs3)[nH]2)c1,27,-1,1,34*,-3,-18,10
CC(C)C[C@@H](CN1CCCC1CN1C(=S)NC[C@@H]1Cc1ccc(O)cc1)N1C[C@H](Cc2ccc(O)cc2)N(CC2CCCCCC2)C1=S (stereo partly specified),23,/,136,55*,/,-39,36
C/C(=N\Nc1ccc(S(=O)(=O)Nc2ccccc2)cc1[N+](=O)[O-])c1ccc(N2CCOCC2)cc1,4,5,37,42*,3,-4,14
COc1cc2cc(Oc3ccc4ccc(=O)oc4c3)c(=O)oc2cc1OC(=O)/C=C/c1ccccc1,-15,-60,-5,32*,-118,26,10
SMILES,PfGluPho inh,A3A deaminase,TAG inh,NadD block,APOBEC3G inh,H9c2 protect,NadD conf
O=[N+]([O-])c1ccc(-c2ccc(C=Nc3cccc4ccccc34)o2)cc1,28,-2,/,5,4,-8,/
COc1cccc(Nc2nc(C(N)Cc3ccc(F)cc3)cs2)n1 (stereo unspecified),/,/,20,0,/,-12,/
CCN(CC)C(=O)c1sc2nc(-c3cccs3)cc(-c3ccc(Cl)cc3)c2c1N,35,-1,42,44*,-7,9,-5
COc1ccc(C2CC(=O)N3C(=C2C#N)SCC3(O)c2ccccc2)cc1 (stereo unspecified),14,-3,/,-4,-8,3,/
COc1cc(/C=C(\C#N)c2nc3ccccc3[nH]2)ccc1Oc1ccc([N+](=O)[O-])cn1,-1,-1,/,33*,-5,76*,18
CN(CC(=O)Nc1ccc(F)cc1)C(=O)c1ccc(N2C(=O)CCC2=O)cc1,5,35,14,11,6,2,/
O=C(O)c1ccccc1-c1ccc(C=c2sc3nc4cc(Br)cnc4n3c2=O)o1,/,/,2,59*,/,0,43
CC(=O)Nc1ccc(S(=O)(=O)N2C(=O)c3cccc4cccc2c34)cc1,/,3,/,/,-4,/,/
CC(C)C[C@H](NC(=O)OCC1c2ccccc2-c2ccccc21)C(=O)O,-31,/,0,-5,/,1,/
O=C(Nc1nc(-c2ccco2)c(-c2ccco2)s1)C1CCC1,22,15,/,9,4,-6,/
COc1ccc(NC(=O)CN(c2ccccc2)S(=O)(=O)c2ccccc2)c(OC)c1,3,2,-10,-10,-1,4,/
COc1ccccc1CNc1nc(Nc2cccc(-c3cnco3)c2)c2sccc2n1,/,/,2,40*,/,-17,15
C#CCOCCOCCOCCNc1nc(N2CCN(C(=O)CCCCCCCCCCNC(=O)Cn3cc(CCCCCN)nn3)CC2)nc(N2CCN(C(=O)CCCCCCCCCCNC(=O)Cn3cc(C[C@@H](C)O)nn3)CC2)n1,8,-3,23,17,-5,2,/
Nc1c(C(=O)O)sc2nc(-c3ccc(F)cc3)cc(-c3ccccc3)c12,-10,2,-3,37*,-10,6,29
Cc1cc(N2CCN(c3nc(-c4ccc([N+](=O)[O-])cc4)cs3)CC2)c2ccccc2n1,3,-2,25,28*,-7,2,-13
NS(=O)(=O)c1ccc(NC(=O)CCC(=O)O)cc1,/,/,5,2,/,-1,/

# Assay outcomes deposited in PubChem by Sanford-Burnham Center for Chemical Genomics.
